Assay results published in PubChem BioAssay.
The source made the active and inactive calls.

Experiment: S. cerevisiae RM11-1a growth modifiers, primary screen, strain RM11-1a, OD600, basal, 24 h (AID 1177);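 further: cultures grown under basal conditions with no added stressor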
Settings: OD600, 24 h, higher = more signal, called active from +8 up or from −8 down
Further: test concentration not given here.

z-score, inactive:
O=C1C[C@@](C(=O)NC2CC2)(c2ccc([N+](=O)[O-])cc2)[C@@H](c2ccc(CO)cc2I)N1C1CCCCC1 -0.0222
COc1cc2c(cc1OC)CN(C(=O)[C@H]1[C@@H]3C(=O)O[C@@H](c4ccccc4)[C@@H](c4ccccc4)N3[C@@H](c3ccc(O)cc3)[C@]13C(=O)Nc1ccccc13)CC2 1.07
O=C1O[C@H](c2ccccc2)[C@H](c2ccccc2)N2[C@H]1[C@@H](C(=O)N1CCCCCCC1)[C@]1(C(=O)Nc3ccc(C#CC4=CCCCC4)cc31)[C@H]2c1ccc(OCCO)cc1 0.6
COC(=O)[C@@]1(CCC(=O)OC(C)(C)C)N=C(c2ccc(OCCCO)cc2)O[C@H]1c1ccccc1N=[N+]=[N-] 1
O=C1C2C=CC(C(O)c3cc(C(F)(F)F)cc(C(F)(F)F)c3)N(n3cnnc3)C2C(=O)N1Cc1ccccc1 (stereo not drawn) 1.09
CCCCCN1CC=CC23O[C@@H]4C=CCCOC(=O)C4[C@H]2C(=O)N(CCCCCO)[C@@H]3C1=O (stereo partly drawn) 0.467
COc1ccc([Si](C)(C)[C@@H]2[C@@H](CCO)O[C@]3(C(=O)N(Cc4ccc(N(C=O)c5ccccc5)cc4)c4ccccc43)[C@H]2C)cc1 4.89
C=CCOC(=O)[C@H]1[C@@H]2C(=O)O[C@@H](c3ccccc3)[C@@H](c3ccccc3)N2[C@@H](c2ccc(OCCOC(=O)[C@H]3C[C@H]4C(=O)N[C@@H](CCCCNC(C)=O)C(=O)N4[C@H]3c3cccc(OCCO)c3)cc2)[C@]12C(=O)Nc1ccccc12 1.29
[N-]=[N+]=NCc1ccccc1C[C@]1(C(N)=O)COC(c2ccc(OCCCO)cc2)=N1 -1.37
C=C(CC1([C@@H](NP(=O)(c2ccccc2)c2ccccc2)[C@H]2C[C@@H]2CCCC)CC1)c1ccccc1 0.753
CC[C@@H]1C=C(C(=O)O)[C@H](c2ccc(Br)cc2)N1S(=O)(=O)c1ccc(C)cc1 -0.716
C=C(CCCC)/C(=C/C[C@H](OC(C)=O)c1ccccc1OCCO)c1cc(C(=O)OC)ccc1OC -0.0572
COC(=O)[C@@]1(Cc2ccc(OC)cc2)[C@H]2c3cc(C(=O)N(C)C)n(C)c3C[C@H]2CN1C(=O)c1ccccc1 0.241
CN(C)CCCCCCNC(=O)[C@H]1C[C@H]2C(=O)N[C@@H](CCCCN)C(=O)N2[C@H]1c1cccc(OCCO)c1 -0.533
NC(=O)NCC#Cc1ccc2c(c1)[C@]1(C(=O)N2)[C@H](c2ccccc2OCCO)N2[C@H](c3ccccc3)[C@H](c3ccccc3)OC(=O)[C@H]2[C@@H]1C(=O)Nc1nc2ccccc2s1 2.16
CC1CC/C=C\[C@H]2OC34C=CCN(C(C)(C)C)C(=O)[C@H]3N(CCO)C(=O)[C@@H]4C2C(=O)O1 (stereo partly drawn) -0.546
C=C(COC)/C(=C/C[C@H](OC(C)=O)c1ccc(CO)o1)c1cc(C(=O)OC)ccc1OC -0.253
CNS(=O)(=O)c1ccc(C)cc1 -1.4

Experiment: E. coli acrAB mutant growth effects, primary screen, E. coli filamentation inducers, strain DRC39, OD650, 24 h (AID 1178);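 further: growth measured as culture turbidity by optical density at 650 nm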
Settings: higher = more signal, called active from +8 up or from −8 down

z-score, inactive:
O=C1NC(=O)C2C1C=CC(C(O)c1cc(C(F)(F)F)cc(C(F)(F)F)c1)N2Nc1ccccn1 (stereo not drawn) -0.509
C=C(/C(=C/C[C@H](OC(C)=O)c1ccccc1OCCO)c1cnc2ccccc2c1)C(C)C -0.672
COC(=O)[C@H](Cc1ccccc1)N1CC2=C[C@@H](C3CC3)n3c(=O)n(C)c(=O)n3[C@H]2[C@@H]1[C@@H](O)Cc1ccccc1 -0.172
CC(=O)n1cc(C(O)C2C=CC3C(=O)N(c4ccccc4)C(=O)C3N2Nc2ccc([N+](=O)[O-])cc2)c2ccccc21 (stereo not drawn) -1.34
CN1C=C(C(=O)OCCS(C)(=O)=O)C(C(=O)OCCS(C)(=O)=O)=CC(c2ccc(CO)cc2)=CC1C1CC1 (stereo not drawn) 0.815
COC(=O)[C@]1(CCC(=O)OC(C)(C)C)N=C(c2ccc(OCCCO)cc2)O[C@@H]1c1ccccc1CN=[N+]=[N-] 0.637
C=CCNC(=O)[C@@H]1[C@H]2C(=O)O[C@H](c3ccccc3)[C@H](c3ccccc3)N2[C@H](c2ccc(OCCO)cc2)[C@@]12C(=O)Nc1ccc(C#CCC(C(=O)OC)C(=O)OC)cc12 0.196
COC(=O)C(CC#Cc1ccc2c(c1)[C@]1(C(=O)N2)[C@H](c2ccc(OCCO)cc2)N2[C@H](c3ccccc3)[C@H](c3ccccc3)OC(=O)[C@H]2[C@@H]1C(=O)N1CCc2cc(OC)c(OC)cc2C1)C(=O)OC 0.242
NC(=O)N1C(=O)C2C(C1=O)C1C=C(c3ccc(CO)cc3)C2C(c2cccs2)N1Cc1cccc(OC(F)(F)F)c1 (stereo not drawn) -5.27
C=CCC(OC(C)=O)[C@@H]1[C@@H](N(Cc2ccc(-c3ccccc3)cc2)C(=O)c2cccc3ccccc23)c2cc(OCCCO)ccc2N1C(=O)c1ccc(-c2ccccc2)cc1 (stereo partly drawn) 1.59
COc1cc(NN2C(C(O)c3ccco3)C=CC3C(=O)N(c4ccccc4)C(=O)C32)cc(OC)c1OC (stereo not drawn) -0.225
CC(C)[Si]1(C(C)C)O[C@@H](c2ccccc2)c2cc(-c3ccc(-c4ccc(Cl)c(Cl)c4)o3)nc(-c3ccccc3)c21 -0.0522
CCOC(=O)C[C@H]1[C@H](OC(=O)c2ccc(C(=O)c3ccccc3)cc2)[C@@H](NC(=O)c2ccc3ccccc3n2)c2cc(OCCCO)ccc2N1C(=O)c1ccccc1 -0.28
CC(C)C(O)C1C=CC2C(=O)NC(=O)C2N1Nc1ccc(Cl)cc1Cl (stereo not drawn) -0.456
COc1ccc(C#Cc2ccc3c(c2)[C@]2(C(=O)N3)[C@H](C(=O)Nc3nc4ccccc4s3)[C@H]3C(=O)O[C@H](c4ccccc4)[C@H](c4ccccc4)N3[C@@H]2c2ccc(O)cc2)cc1 0.237
COC(=O)[C@@]1(Cc2ccccc2)N=C(c2ccc(OCCCO)cc2)O[C@H]1c1ccccc1 2.8
[N-]=[N+]=Nc1ccccc1[C@H]1OC(c2ccc(OCCCO)cc2)=N[C@@]1(CCS(=O)(=O)c1ccccc1)C(N)=O 0.981
O=C1C[C@@](C(=O)NC2CC2)(c2ccc([N+](=O)[O-])cc2)[C@@H](c2ccc(CO)cc2I)N1C1CCCCC1 0.149
COc1cc2c(cc1OC)CN(C(=O)[C@H]1[C@@H]3C(=O)O[C@@H](c4ccccc4)[C@@H](c4ccccc4)N3[C@@H](c3ccc(O)cc3)[C@]13C(=O)Nc1ccccc13)CC2 0.188
O=C1O[C@H](c2ccccc2)[C@H](c2ccccc2)N2[C@H]1[C@@H](C(=O)N1CCCCCCC1)[C@]1(C(=O)Nc3ccc(C#CC4=CCCCC4)cc31)[C@H]2c1ccc(OCCO)cc1 0.825
COC(=O)[C@@]1(CCC(=O)OC(C)(C)C)N=C(c2ccc(OCCCO)cc2)O[C@H]1c1ccccc1N=[N+]=[N-] 0.276
O=C1C2C=CC(C(O)c3cc(C(F)(F)F)cc(C(F)(F)F)c3)N(n3cnnc3)C2C(=O)N1Cc1ccccc1 (stereo not drawn) 0.375
CCCCCN1CC=CC23O[C@@H]4C=CCCOC(=O)C4[C@H]2C(=O)N(CCCCCO)[C@@H]3C1=O (stereo partly drawn) 0.685
COc1ccc([Si](C)(C)[C@@H]2[C@@H](CCO)O[C@]3(C(=O)N(Cc4ccc(N(C=O)c5ccccc5)cc4)c4ccccc43)[C@H]2C)cc1 0.544
C=CCOC(=O)[C@H]1[C@@H]2C(=O)O[C@@H](c3ccccc3)[C@@H](c3ccccc3)N2[C@@H](c2ccc(OCCOC(=O)[C@H]3C[C@H]4C(=O)N[C@@H](CCCCNC(C)=O)C(=O)N4[C@H]3c3cccc(OCCO)c3)cc2)[C@]12C(=O)Nc1ccccc12 0.561
[N-]=[N+]=NCc1ccccc1C[C@]1(C(N)=O)COC(c2ccc(OCCCO)cc2)=N1 1.23
C=C(CC1([C@@H](NP(=O)(c2ccccc2)c2ccccc2)[C@H]2C[C@@H]2CCCC)CC1)c1ccccc1 -0.167
CC[C@@H]1C=C(C(=O)O)[C@H](c2ccc(Br)cc2)N1S(=O)(=O)c1ccc(C)cc1 -0.593
C=C(CCCC)/C(=C/C[C@H](OC(C)=O)c1ccccc1OCCO)c1cc(C(=O)OC)ccc1OC 0.427
COC(=O)[C@@]1(Cc2ccc(OC)cc2)[C@H]2c3cc(C(=O)N(C)C)n(C)c3C[C@H]2CN1C(=O)c1ccccc1 -0.372
CN(C)CCCCCCNC(=O)[C@H]1C[C@H]2C(=O)N[C@@H](CCCCN)C(=O)N2[C@H]1c1cccc(OCCO)c1 0.422
NC(=O)NCC#Cc1ccc2c(c1)[C@]1(C(=O)N2)[C@H](c2ccccc2OCCO)N2[C@H](c3ccccc3)[C@H](c3ccccc3)OC(=O)[C@H]2[C@@H]1C(=O)Nc1nc2ccccc2s1 0.525
CC1CC/C=C\[C@H]2OC34C=CCN(C(C)(C)C)C(=O)[C@H]3N(CCO)C(=O)[C@@H]4C2C(=O)O1 (stereo partly drawn) -0.344
C=C(COC)/C(=C/C[C@H](OC(C)=O)c1ccc(CO)o1)c1cc(C(=O)OC)ccc1OC -1.38
CNS(=O)(=O)c1ccc(C)cc1 0.738
